Results from PubChem BioAssay AID1159580 (chemical genetic matrix, 2015).
Among all 5,500 compounds or so, about 2,000 (36%) were called active. Not shown: some 18% with an inconclusive outcome. No stated cut-off is given here; in the data, active means normalized growth mostly below about 0.91 (no sharp cut-off); inconclusive means no clear call, values can overlap the other calls; inactive means mostly above about 0.92. The list shows a part of the results.

Test: chemical genetic growth profiling, strain panel (AID 1159580);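 further: tested at 20 µM; growth read once vehicle control cultures reached saturation at 30 °C; 1 = growth at the plate median or of vehicle wells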
Details: S. cerevisiae deletion strains, growth OD
[1] = locus YAL040C, strain CLN3, stronger effect = lower value
[2] = locus YCL061C, strain MRC1 (second series), stronger effect = lower value
[3] = locus YDR363W, strain ESC2, stronger effect = lower value
[4] = locus YER002W, strain NOP16, stronger effect = lower value
[5] = locus YNL175C, strain NOP13, stronger effect = lower value
[6] = locus YNL197C, strain WHI3, stronger effect = lower value
[7] = locus YNL224C, strain SQS1, stronger effect = lower value
[8] = locus YOR083W, strain WHI5 (second series), stronger effect = lower value

Measured: normalized growth

Nc1nc(Nc2ccccc2)nc2c1ncn2[C@@H]1O[C@H](CO)[C@H](O)C1O (stereo partly drawn)
inactive: locus YAL013W, strain DEP1, stronger effect = lower value 0.982 | [1] 1.05 | [2] 0.999 | locus YDR150W, strain NUM1, stronger effect = lower value 0.999 | [3] 1.02 | [4] 1 | locus YMR263W, strain SAP30, stronger effect = lower value 1 | locus YMR307W, strain GAS1, stronger effect = lower value 1 | [5] 1.01 | [6] 1.01 | [7] 1.01 | [8] 1.02

N[C@H](C(=O)O)c1cc(O)cc(O)c1
inactive: [1] 0.975 | [2] 0.995 | [3] 0.949 | [4] 0.985 | [5] 1.02 | [6] 0.996 | [7] 1.01 | locus YNL322C, strain KRE1, stronger effect = lower value 0.982 | [8] 0.999 | locus YPL055C, strain LGE1, stronger effect = lower value 0.956 | locus YPL241C, strain CIN2, stronger effect = lower value 0.991

C[C@H]1O[C@H](OC2[C@@H](O)[C@@H](O)C(O)[C@H](O)[C@H]2O)[C@@H](N)C[C@@H]1N=C(N)C(=O)O (stereo partly drawn)
inactive: locus YAL021C, strain ccr4, stronger effect = lower value 0.989 | locus YAL026C, strain drs2, stronger effect = lower value 0.995 | locus YAL030W, strain snc1, stronger effect = lower value 1 | locus YBL061C, strain skt5, stronger effect = lower value 0.996 | locus YBR009C, strain hhf1, stronger effect = lower value 1.05 | locus YBR023C, strain chs3, stronger effect = lower value 0.99 | locus YBR171W, strain sec66, stronger effect = lower value 0.911 | locus YBR231C, strain swc5, stronger effect = lower value 0.999 | locus YBR279W, strain paf1, stronger effect = lower value 0.986 | locus YCL011C, strain gbp2, stronger effect = lower value 0.979 | locus YCL016C, strain dcc1, stronger effect = lower value 1 | locus YCL061C, strain MRC1, stronger effect = lower value 0.999 | locus YCL069W, strain vba3, stronger effect = lower value 1 | locus YCR088W, strain abp1, stronger effect = lower value 0.983 | locus YDL005C, strain med2, stronger effect = lower value 0.986 | locus YDL040C, strain nat1, stronger effect = lower value 0.992 | locus YDR001C, strain nth1, stronger effect = lower value 0.985 | locus YDR069C, strain doa4, stronger effect = lower value 0.999 | locus YDR137W, strain rgp1, stronger effect = lower value 0.937 | locus YDR159W, strain sac3, stronger effect = lower value 0.993 | locus YDR195W, strain ref2 1.02 | locus YDR297W, strain sur2, stronger effect = lower value 0.988 | locus YDR334W, strain swr1, stronger effect = lower value 0.965 | locus YDR335W, strain msn5, stronger effect = lower value 0.975 | locus YDR392W, strain spt3, stronger effect = lower value 0.882 | locus YEL003W, strain gim4, stronger effect = lower value 0.981 | locus YEL037C, strain rad23, stronger effect = lower value 0.994 | locus YEL061C, strain CIN8 (second series), stronger effect = lower value 0.993 | locus YER015W, strain faa2, stronger effect = lower value 0.995 | locus YER016W, strain bim1, stronger effect = lower value 0.991 | locus YER111C, strain swi4, stronger effect = lower value 0.995 | locus YER155C, strain BEM2 (second series), stronger effect = lower value 1.02 | locus YFR010W, strain ubp6, stronger effect = lower value 0.979 | locus YGL167C, strain pmr1, stronger effect = lower value 0.986 | locus YGL173C, strain kem1, stronger effect = lower value 0.994 | locus YGL227W, strain vid30, stronger effect = lower value 1 | locus YGL240W, strain doc1, stronger effect = lower value 1.01 | locus YGL253W, strain hxk2, stronger effect = lower value 0.994 | locus YHR013C, strain ard1, stronger effect = lower value 0.947 | locus YHR027C, strain rpn1, stronger effect = lower value 0.982 | locus YHR030C, strain SLT2, stronger effect = lower value 0.951 | locus YHR079C, strain IRE1, stronger effect = lower value 0.964 | locus YHR142W, strain chs7, stronger effect = lower value 0.927 | locus YJL092W, strain hpr5, stronger effect = lower value 0.974 | locus YJL095W, strain BCK1 (second series), stronger effect = lower value 0.992 | locus YJL095W, strain BCK1, stronger effect = lower value 0.969 | locus YJL115W, strain asf1, stronger effect = lower value 0.974 | locus YJL129C, strain trk1, stronger effect = lower value 0.921 | locus YJL154C, strain vps35, stronger effect = lower value 0.995 | locus YJL164C, strain tpk1, stronger effect = lower value 0.97 | locus YJL166W, strain qcr8, stronger effect = lower value 0.99 | locus YJL187C, strain SWE1, stronger effect = lower value 0.992 | locus YJR066W, strain TOR1, stronger effect = lower value 0.928 | locus YKL160W, strain elf1, stronger effect = lower value 0.957 | locus YKR026C, strain gcn3, stronger effect = lower value 0.997 | locus YKR091W, strain srl3, stronger effect = lower value 0.991 | locus YLL001W, strain dnm1, stronger effect = lower value 0.986 | locus YLL026W, stronger effect = lower value 0.989 | locus YLL041C, strain sdh2, stronger effect = lower value 0.977 | locus YLR027C, strain aat2, stronger effect = lower value 0.978 | locus YLR113W, strain HOG1, stronger effect = lower value 0.983 | locus YLR221C, strain rsa3, stronger effect = lower value 0.962 | locus YLR258W, strain gsy2, stronger effect = lower value 1.01 | locus YLR262C, strain YPT6 (second series), stronger effect = lower value 0.912 | locus YLR320W, strain mms22, stronger effect = lower value 0.967 | locus YLR342W, strain FKS1, stronger effect = lower value 0.993 | locus YLR357W, strain rsc2, stronger effect = lower value 1.01 | locus YLR370C, strain arc18, stronger effect = lower value 0.981 | locus YLR384C, strain iki3, stronger effect = lower value 1 | locus YML120C, strain ndi1, stronger effect = lower value 0.959 | locus YMR058W, strain fet3, stronger effect = lower value 0.988 | locus YMR125W, strain sto1, stronger effect = lower value 0.984 | locus YMR129W, stronger effect = lower value 1 | locus YMR205C, strain PFK2, stronger effect = lower value 1.04 | locus YMR231W, strain pep5, stronger effect = lower value 1.01 | locus YNL071W, strain lat1, stronger effect = lower value 0.963 | locus YNL183C, strain NPR1, stronger effect = lower value 0.944 | locus YNL209W, strain ssb2, stronger effect = lower value 0.989 | locus YNL248C, strain rpa49, stronger effect = lower value 0.933 | locus YNL322C, strain KRE1 (second series), stronger effect = lower value 0.983 | locus YNR049C, strain mso1, stronger effect = lower value 0.986 | locus YOR001W, strain rrp6, stronger effect = lower value 0.923 | locus YOR070C, strain gyp1, stronger effect = lower value 0.987 | locus YOR080W, strain dia2, stronger effect = lower value 0.984 | locus YOR083W, strain WHI5, stronger effect = lower value 0.934 | locus YOR106W, strain vam3, stronger effect = lower value 0.94 | locus YOR231W, strain MKK1, stronger effect = lower value 0.97 | locus YOR265W, strain rbl2, stronger effect = lower value 0.989 | locus YOR270C, strain vph1, stronger effect = lower value 0.924 | locus YOR290C, strain snf2, stronger effect = lower value 0.927 | locus YPL051W, strain arl3, stronger effect = lower value 0.964 | locus YPL078C, strain atp4, stronger effect = lower value 0.951 | locus YPL106C, strain sse1, stronger effect = lower value 0.971 | locus YPL240C, strain hsp82, stronger effect = lower value 0.97 | locus YPL256C, strain CLN2, stronger effect = lower value 0.98
